According to PubChem BioAssay (NCATS):
Records with an inconclusive call do not appear. Entries that show only a call come without a potency. Active and inactive are the calls of the source. Calls follow the shape of the dose curve; as a rule, active = well fitted curve in the direction sought with a large enough effect; inconclusive = small, poorly fitted or top-dose-only effect, or another doubt; inactive = no such curve, though single readings can be large; an effect the other way counts as inactive or inconclusive.

Legend:
[1] = qHTS assay for measurement of the activity of small molecule inhibitors on Zika virus induced Caspase-3 activity in human iPSC derived neural progenitor cells (hNPCs) (AID 1224857); also: nearly all actives have a fitted effect of over 65% in size
Method in brief: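 Quantitative HTS format: human iPSC neural progenitors, 1 h compound pretreatment, ZIKV 2 FFU/cell for 6 h at 37 C. Percent inhibition derived from luminescent caspase-3/7 signal between uninfected and infected controls.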

[2] = qHTS assay for measurement of the activity of small molecule inhibitors on Zika virus induced Caspase-3 activity in human astrocytoma cells (AID 1224859)
Method in brief: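 Readout is luminescence from Caspase-Glo 3/7 added after a 6 h ZIKV infection (2 FFU/cell) of compound-pretreated (1 h) SNB-19 cells; data expressed as % inhibition versus uninfected and infected wells.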

[3] = qHTS assay to identify small molecule inhibitors of chordoma cells - UCH-1 (AID 1259355); also: nearly all actives have a fitted effect of over 55% in size
Method in brief: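 Luminescent ATP read-out (CellTiter-Glo, 30min at room temperature) measured viability of UCH-1 cells exposed for 48hr to test drugs at 15 concentrations, co-dosed with a five-agent combination of auranofin, camptothecin, doxorubicin, rubitecan and topotecan.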

[4] = qHTS assay to identify small molecule inhibitors of chordoma cells - UCH-2 (AID 1259356); also: series mostly up to about 46 µM
[5] = P-glycoprotein substrates identified in KB-8-5-11 adenocarcinoma cell line, qHTS therapeutic library screen (AID 1346987); details: outcome: dose series up to 44.5 µM; also: series mostly up to about 44 µM; nearly all actives have a fitted effect of over 65% in size
Method in brief: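 Steps: plate 500 KB-8-5-11 cells/well in DMEM + 10% FCS (colchicine removed); pin compounds in dose-response; incubate 72 h, 37 degree C, 5% CO2; add CellTiter-Glo, 5 min; read luminescence.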

[6] = NS1 protein of Zika virus - qHTS assay to identify small molecule inhibitors in human HEK 293 cells (AID 1347053); also: series mostly up to about 46 µM; nearly all actives have a fitted effect of over 55% in size
Method in brief: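 HEK 293; 20 h pre-culture, 37 C/5% CO2; cpd 1 h pre-infection; ZIKV MR766, MOI = 0.5, 24 h, 37 C; TR-FRET NS1 readout (two anti-NS1 Abs); norm. to no-virus vs infected.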

[7] = qHTS of pediatric cancer cell lines to identify multiple opportunities for drug repurposing: Primary screen for TC32 cells (AID 1347089); also: nearly all actives have a fitted effect of over 60% in size
Method in brief: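 Measured quantity: luminescence from CellTiter-Glo, reflecting metabolically active TC32 cells following 48 h of compound. Curves came straight from multi-point titrations, with 8 or 11 points in primary and 11 in confirmatory screening.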

[8] = qHTS of pediatric cancer cell lines to identify multiple opportunities for drug repurposing: Primary screen for DAOY cells (AID 1347090); also: series mostly up to about 46 µM; nearly all actives have a fitted effect of over 55% in size
Method in brief: (§1)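 Eight- or eleven-point concentration series, 48 h treatment at 37 degrees C in growth media; readout CellTiter-Glo luminescence. Potency and efficacy were taken from the concentration-response curves.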

[9] = qHTS of pediatric cancer cell lines to identify multiple opportunities for drug repurposing: Primary screen for SJ-GBM2 cells (AID 1347091)
Method in brief: as §1

[10] = qHTS of pediatric cancer cell lines to identify multiple opportunities for drug repurposing: Primary screen for A673 cells (AID 1347092); also: nearly all actives have a fitted effect of over 45% in size
Method in brief: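 Cells are plated, rested 5 h, dosed by pintool, incubated 48 h, then lysed with CellTiter-Glo and read by luminescence. DMSO is the neutral control; bortezomib at 2.3 uM final is the positive control.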

[11] = qHTS of pediatric cancer cell lines to identify multiple opportunities for drug repurposing: Primary screen for SK-N-MC cells (AID 1347093); also: potency is read from the fitted curve at half-maximal effect
Method in brief: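 Metabolically active cells were quantified by ATP-dependent luminescence (CellTiter-Glo, 15 min at room temperature) following 48 h treatment. Cells had been plated at 500-1,000 per well and settled for 5 h beforehand.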

[12] = qHTS of pediatric cancer cell lines to identify multiple opportunities for drug repurposing: Primary screen for BT-37 cells (AID 1347094); also: series mostly up to about 57 µM
Method in brief: (§2)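 CRCs from 8- or 11-point titrations (lowest final 0.59 nM NPC, 0.78 nM MIPE). Cell viability: CellTiter-Glo after 48 h incubation, 15 min room-temperature development, luminescence imaging.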

[13] = qHTS of pediatric cancer cell lines to identify multiple opportunities for drug repurposing: Primary screen for NB-EBc1 cells (AID 1347095)
Method in brief: as §2

[14] = qHTS of pediatric cancer cell lines to identify multiple opportunities for drug repurposing: Primary screen for U-2 OS cells (AID 1347096); also: nearly all actives have a fitted effect of over 50% in size
Method in brief: (§3)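 Cells (500-1,000/well) in growth media were settled 5 h at 37 degrees C, then given compounds for 48 h. Viability was read as CellTiter-Glo luminescence. Primary runs used MIPE at 11 points (0.78 nM-46 µM) and NPC at 8 points (0.59 nM-46 µM); follow-ups used 11 points.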

[15] = qHTS of pediatric cancer cell lines to identify multiple opportunities for drug repurposing: Primary screen for Saos-2 cells (AID 1347097); also: nearly all actives have a fitted effect of over 40% in size
Method in brief: as §2

[16] = qHTS of pediatric cancer cell lines to identify multiple opportunities for drug repurposing: Primary screen for SK-N-SH cells (AID 1347098);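 also: DMSO served as neutral control and bortezomib at 2.3 µM as positive control; nearly all actives have a fitted effect of over 65% in size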
Method in brief: (§4)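 Cells (500-1,000/well) rested 5 h, then received compounds for 48 h; metabolically active cells were measured by CellTiter-Glo luminescence. Final concentrations spanned up to 46 µM (MIPE, 11-point) or 0.59 nM-46 µM (NPC, 8-point) in primary screens, 11-point in follow-ups.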

[17] = qHTS of pediatric cancer cell lines to identify multiple opportunities for drug repurposing: Primary screen for NB1643 cells (AID 1347099); also: nearly all actives have a fitted effect of over 50% in size
Method in brief: as §2

[18] = qHTS of pediatric cancer cell lines to identify multiple opportunities for drug repurposing: Primary screen for LAN-5 cells (AID 1347100)
Method in brief: as §3

[19] = qHTS of pediatric cancer cell lines to identify multiple opportunities for drug repurposing: Primary screen for BT-12 cells (AID 1347101); also: nearly all actives have a fitted effect of over 25% in size
Method in brief: as §4

Row | Compound | outcome [1] | outcome [2] | outcome [3] | outcome [4] | outcome [5] | outcome [6] | outcome [7] | outcome [8] | outcome [9] | outcome [10] | Potency [11] | outcome [12] | outcome [13] | outcome [14] | outcome [15] | outcome [16] | Potency [17] | outcome [18] | outcome [19]
1 | COc1ccc(Cc2cnc(N)nc2N)cc1OC | inactive | inactive | inactive | inactive | inactive | inactive | inactive | inactive | inactive | inactive | 7.5 µM (active) | inactive | inactive | inactive | inactive | inactive | inactive | inactive | inactive
2 | c1ccc2[nH]ccc2c1 | inactive | inactive | inactive | inactive | inactive | inactive | inactive | inactive | inactive | inactive | inactive | inactive | inactive | inactive | inactive | inactive | inactive | inactive | inactive
3 | C1CCN2C[C@@H]3C[C@@H](CN4CCCC[C@@H]34)[C@H]2C1 | inactive | inactive | inactive | inactive | inactive | inactive | inactive | inactive | inactive | inactive | inactive | inactive | inactive | inactive | inactive | inactive | inactive | inactive | inactive
4 | CN/C(=C\[N+](=O)[O-])NCCSCc1csc(CN(C)C)n1 | inactive | inactive | inactive | inactive | inactive | inactive | inactive | inactive | inactive | inactive | inactive | inactive | inactive | inactive | – | inactive | inactive | inactive | inactive
5 | C[N+](C)(C)CC(O)CC(=O)[O-] (configuration not stated) | inactive | inactive | inactive | inactive | inactive | inactive | inactive | inactive | inactive | inactive | inactive | inactive | inactive | inactive | – | inactive | inactive | inactive | inactive
6 | CO[C@@]1(NC(=O)C(C(=O)O)c2ccc(O)cc2)C(=O)N2C(C(=O)O)=C(CSc3nnnn3C)CO[C@@H]21 (some centres not stated) | inactive | inactive | inactive | inactive | inactive | inactive | inactive | inactive | inactive | inactive | inactive | inactive | inactive | inactive | inactive | – | inactive | inactive | inactive
7 | NC(=O)N[C@@H](CCC(=O)O)C(=O)O | inactive | inactive | inactive | inactive | inactive | inactive | inactive | inactive | inactive | inactive | inactive | inactive | inactive | inactive | – | inactive | inactive | inactive | inactive
8 | C[N+](C)(C)CC[N+]1(C)Cc2c(Cl)c(Cl)c(Cl)c(Cl)c2C1 | inactive | inactive | inactive | inactive | inactive | inactive | inactive | inactive | inactive | inactive | inactive | inactive | inactive | inactive | inactive | – | inactive | inactive | inactive
9 | COc1ccc2cc(CCC(C)=O)ccc2c1 | inactive | inactive | inactive | inactive | inactive | inactive | inactive | inactive | inactive | inactive | inactive | inactive | inactive | inactive | – | inactive | inactive | inactive | inactive
10 | CC[C@H](C)[C@H](N)C(=O)O | inactive | inactive | inactive | inactive | inactive | inactive | inactive | inactive | inactive | inactive | inactive | inactive | inactive | inactive | inactive | – | inactive | inactive | –
11 | Nc1ccncc1N | inactive | inactive | inactive | inactive | inactive | inactive | inactive | inactive | inactive | inactive | inactive | inactive | inactive | inactive | – | inactive | inactive | inactive | –
12 | C[C@]1(Cn2ccnn2)[C@H](C(=O)O)N2C(=O)C[C@H]2S1(=O)=O | inactive | inactive | inactive | inactive | inactive | inactive | inactive | inactive | inactive | inactive | inactive | inactive | inactive | inactive | inactive | – | inactive | inactive | inactive
13 | COc1ccc(C(=O)NCc2ccc(OCCN(C)C)cc2)cc1OC | inactive | inactive | inactive | inactive | inactive | inactive | inactive | inactive | inactive | inactive | inactive | inactive | inactive | inactive | inactive | – | inactive | inactive | –
14 | CCC(C)(CN(C)C)OC(=O)c1ccccc1 (configuration not stated) | inactive | inactive | inactive | inactive | inactive | inactive | inactive | inactive | inactive | inactive | inactive | inactive | inactive | inactive | – | inactive | inactive | inactive | –
15 | C[C@@H]1O[C@@H](OC[C@H]2O[C@@H](Oc3c(-c4ccc(O)c(O)c4)oc4cc(O)cc(O)c4c3=O)[C@H](O)[C@@H](O)[C@@H]2O)[C@H](O)[C@H](O)[C@H]1O | inactive | inactive | inactive | inactive | inactive | inactive | inactive | inactive | inactive | inactive | inactive | inactive | inactive | inactive | inactive | – | inactive | inactive | inactive
16 | O=C(NCC(O)CO)c1c(I)c(C(=O)NCC(O)CO)c(I)c(N(CCO)C(=O)CO)c1I (configuration not stated) | inactive | inactive | inactive | inactive | inactive | inactive | inactive | inactive | inactive | inactive | inactive | inactive | inactive | inactive | – | inactive | inactive | inactive | inactive
